# Active and inactive are the calls of the source. How the source made its calls: active means hit-call score of the fitted dose curve at least 0.9, where 1 is the maximum; inactive means score below 0.9.
# Read-out: Cellular tumor antigen p53 (Homo sapiens) (UniProt P04637)
# Assay: LTEA_HepaRG_TP53: Life Technologies and Expression Analysis (LTEA) Assay for Tumor Protein P53 (TP53) using HepaRG (AID 2283537)
# Conditions: mRNA level, 48 h; actives raise or lower the signal
# In short: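 HepaRG, 48 h exposure, top 100 uM, half-log 8-point, 0.5% DMSO vehicle, duplicates. Read: TP53 mRNA by TaqMan qRT-PCR, normalised to ACTB/GAPDH/POLR2A; bidirectional fit vs DMSO.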
# Cellular tumor antigen p53 (Homo sapiens), sequence (P04637 whole entry, looked up): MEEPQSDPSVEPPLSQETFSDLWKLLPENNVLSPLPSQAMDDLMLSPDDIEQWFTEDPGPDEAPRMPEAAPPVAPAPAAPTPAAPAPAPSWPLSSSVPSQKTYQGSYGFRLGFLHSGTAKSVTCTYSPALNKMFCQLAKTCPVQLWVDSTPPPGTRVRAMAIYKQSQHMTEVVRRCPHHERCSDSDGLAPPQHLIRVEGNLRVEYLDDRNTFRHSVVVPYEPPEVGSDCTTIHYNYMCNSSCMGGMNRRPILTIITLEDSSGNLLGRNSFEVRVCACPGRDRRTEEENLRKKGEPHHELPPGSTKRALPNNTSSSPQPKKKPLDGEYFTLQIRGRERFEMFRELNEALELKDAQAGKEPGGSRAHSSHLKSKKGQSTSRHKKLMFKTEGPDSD
SMILES,outcome,AC50
C=CC(N)=O,inactive,–
CCOCCOC(C)=O,inactive,–
Oc1ccc(C(c2ccc(O)cc2)(C(F)(F)F)C(F)(F)F)cc1,–,94.5 µM (active)
CCCCCCOC(=O)c1ccccc1C(=O)OCCCCCC,inactive,–
O=S(=O)(O)C(F)(F)C(F)(F)C(F)(F)C(F)(F)F,inactive,–
CCCCCCCCCC[N+](C)(C)CCCCCCCCCC,inactive,–
CCC(=O)O[C@H]1CC[C@H]2[C@@H]3CCC4=CC(=O)CC[C@]4(C)[C@H]3CC[C@]12C,inactive,–
CC(C)(O)C(=O)Nc1ccc([N+](=O)[O-])c(C(F)(F)F)c1,–,0.0309 µM (active)
CO/C=C(/C(=O)OC)c1ccccc1COc1cccc(C(F)(F)F)n1,–,10.1 µM (active)
CC(c1ccc(O)cc1)(c1ccc(O)cc1)c1ccc(O)cc1,–,93.9 µM (active)
CN(C)CCO,inactive,–
CC1=C2C[C@H]3[C@@H](CC=C4C[C@@H](O)CC[C@@]43C)[C@@H]2CC[C@]12O[C@@H]1C[C@H](C)CN[C@H]1[C@H]2C,inactive,–
Cc1cc(O)ccc1Cl,inactive,–
Nn1cnnc1,inactive,–
O=C(O)C(F)(F)C(F)(F)C(F)(F)C(F)(F)C(F)(F)C(F)(F)C(F)(F)C(F)(F)F,–,60.4 µM (active)
Cc1cccc(C)c1N,inactive,–
O=C(NC(=O)c1c(F)cccc1F)Nc1cc(Cl)c(OC(F)(F)C(F)F)c(Cl)c1,inactive,–
O=C(NC(=O)c1cc(F)c(F)cc1Cl)Nc1cc(F)ccc1N1CCC(C(=O)O)CC1,inactive,–
O=C(O)C(F)(F)C(F)(F)C(F)(F)C(F)(F)C(F)(F)F,inactive,–

# — PubChem BioAssay (EPA / NIEHS)
